Only a sample is shown.
aSyn 5UTR act: Activators via SNCA 5'UTR binding, MLPCN; activity score, % (tested at 7.5 µM), hits read low; hit rate 7.1% among 300,000; AID 1814; alpha-synuclein 5'UTR reporter, activators screen; in the data active means activity score below about -60%
Starred values were filed as active, the others as inactive.

How did CCc1cc(CNC(=O)c2cc(COc3ccc(C)nc3)on2)on1 do in these assays?
aSyn 5UTR act: -73*

What do the screens show for `Cc1c(NC(=O)Nc2cccs2)cccc1[N+](=O)[O-]`?
aSyn 5UTR act: -71*

What do the screens show for `CNS(=O)(=O)c1ccc(NC(=O)c2cc(-c3ccncc3)nc3ccc(Cl)cc23)cc1`?
aSyn 5UTR act: -98*

Results for Cc1cccc(CC(=O)NCC2CCCCC2)c1 ?
aSyn 5UTR act: -71*

What do the screens show for `S=C(Nc1cccnc1)Nc1cccc2cnccc12`?
aSyn 5UTR act: 66

Results for O=[N+]([O-])c1ccccc1/C=N/OCc1ccccc1 ?
aSyn 5UTR act: -167*

What do the screens show for `Nc1nc(CSc2ccccn2)nc(Nc2ccccc2)n1`?
aSyn 5UTR act: -85*

What do the screens show for `CC1(C)CC(=O)c2sc(NC(=O)c3ccccc3)nc2C1`?
aSyn 5UTR act: -78*

How did COc1ccc(-c2csc(NC(=O)c3ccc(S(C)(=O)=O)cc3)n2)cc1 do in these assays?
aSyn 5UTR act: -68*

How did COc1ccc(OC)c(-c2cc(C3CCN(c4cc(Cl)nc(N)n4)CC3)[nH]n2)c1 do in these assays?
aSyn 5UTR act: 61

How did O=S(=O)(Cc1cc(-c2ccccc2)no1)c1ccccc1 do in these assays?
aSyn 5UTR act: -77*

What do the screens show for `COc1ccc(/C=C2\SC(N3CCCCC3)=NC2=O)cc1`?
aSyn 5UTR act: -92*

How did O=C(Oc1ccccc1)N1CCN(c2ccccc2F)CC1 do in these assays?
aSyn 5UTR act: -65*

What do the screens show for `Nc1c(-c2ccccc2)cnn1-c1cccc(Cl)c1`?
aSyn 5UTR act: -144*

What do the screens show for `Cc1ccnc(NC(=O)c2sc3cc(Cl)ccc3c2Cl)c1`?
aSyn 5UTR act: -140*

What do the screens show for `O=[N+]([O-])c1cc(/C=N/O)ccc1Oc1ccccc1Cl`?
aSyn 5UTR act: -65*

What do the screens show for `COc1ccc(CNC(=S)N/N=C(/C)c2ccccc2)cc1`?
aSyn 5UTR act: -107*

Results for Cc1csc(SCC(=O)Nc2sccc2C(N)=O)n1 ?
aSyn 5UTR act: -110*

How did COc1cnc(-c2ccccn2)nc1NC(C)C do in these assays?
aSyn 5UTR act: 98

What do the screens show for `N/C(=N\OC(=O)CCCc1ccccc1)c1ccccc1Cl`?
aSyn 5UTR act: -98*

Results for Cc1ccc(N/C=C2/Sc3ccccc3NC2=O)cc1 ?
aSyn 5UTR act: -175*

What do the screens show for `Cc1c(C=O)c2cc(OCc3ccccc3)ccc2n1C`?
aSyn 5UTR act: -76*

Results for O=C(ONc1ccc(N=NC(=O)c2ccccc2O)cc1)c1ccccc1 ?
aSyn 5UTR act: -86*

Results for Fc1cccc(NC(=S)NCc2ccccn2)c1 ?
aSyn 5UTR act: -94*

How did COc1ccc(NC(=O)Nc2nc3ccccc3s2)cc1 do in these assays?
aSyn 5UTR act: -150*

How did CCCc1cc(C(=O)Nc2cccc(C(C)=O)c2)no1 do in these assays?
aSyn 5UTR act: -80*

How did COc1ccc(/C=C2\SC(=N)N(c3nccs3)C2=O)cc1OC do in these assays?
aSyn 5UTR act: 65

What do the screens show for `Cc1ccc(NC(=O)c2cc3ccccc3oc2=N)cc1`?
aSyn 5UTR act: 82

Results for CCc1ccc(/C(C)=N\Nc2ccc([N+](=O)[O-])cc2)cc1 ?
aSyn 5UTR act: -137*

How did CC(=O)NCCc1nc2cc(NC(=O)c3ccc(F)cc3)ccc2n1C do in these assays?
aSyn 5UTR act: -111*

Results for COc1ccccc1NC(=O)Nc1ccc(N2CCOCC2)cc1 ?
aSyn 5UTR act: -134*

What do the screens show for `CN(C)CCn1cnc2c(c1=N)C(c1ccccc1)c1ccc3ccccc3c1O2` (stereo not given)?
aSyn 5UTR act: 90

How did Cc1ccc(NCC(=O)N=Nc2c(O)[nH]c3ccc([N+](=O)[O-])cc23)cc1 do in these assays?
aSyn 5UTR act: -172*

What do the screens show for `Cc1ccccc1C(=O)O/N=C(\N)Cc1cccs1`?
aSyn 5UTR act: -131*

Results for O=C(N/N=C/c1ccc(F)cc1)c1sccc1OCc1ccc(F)cc1 ?
aSyn 5UTR act: -94*

Results for Cc1cc(C(=O)NCc2csc(-c3ccccc3)n2)no1 ?
aSyn 5UTR act: -82*

How did CCc1c(C)nc2cc(-c3ccccc3)[nH]n2c1=O do in these assays?
aSyn 5UTR act: -110*

How did CCOC(=O)C1=NN(C(=O)c2cccc(Br)c2)C(O)(C(C)(C)C)C1 (stereo not given) do in these assays?
aSyn 5UTR act: 105

What do the screens show for `N/C(=N\OC(=O)N1CCOCC1)c1ccccc1`?
aSyn 5UTR act: -64*

What do the screens show for `O=C(NC1CCCCC1)c1cc(-c2ccc(O)cc2)on1`?
aSyn 5UTR act: -153*

What do the screens show for `O=C(c1cccs1)N1N=C(c2ccc(O)cc2)CC1c1ccccc1` (stereo not given)?
aSyn 5UTR act: -72*

How did COc1ccc(C(=O)Nc2ccc3nc(N4CCN(C)CC4)cc(C)c3c2)c(OC)c1 do in these assays?
aSyn 5UTR act: -78*

What do the screens show for `CCOC(=O)c1ccc(Nc2ncnc3nc[nH]c23)cc1`?
aSyn 5UTR act: -73*

How did CCCC(=O)Nc1sc2c(c1C#N)CCCCC2 do in these assays?
aSyn 5UTR act: -167*

What do the screens show for `Cc1ccc(C)c(S(=O)(=O)NC(C)C(=O)Nc2ccc(-c3nc4ccccc4s3)cc2)c1` (stereo not given)?
aSyn 5UTR act: -108*

Screening data (PubChem)
